For some assays here: Results with a measured potency or affinity are listed apart. The source made the active and inactive calls. Unless noted, no rule for the calls is given here.
Legend:
[1] = antimalarial activity against Dd2 strain (AID 2302;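 active = growth inhibition above 50% at the single 2 µM test dose, taken to imply half-maximal potency below 2 µM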;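 also: 0% = DMSO untreated growth and 100% = chloroquine plus artemisinin killed control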); settings: P. falciparum Dd2 in RBCs, LDH growth readout, 72 h; at 2 µM; stronger effect = higher value
[2] = human hepatoma cell viability loss – ATP luminescence, cytotoxicity control for P. falciparum antimalarial project, primary screen (AID 2303;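 active = inhibition above 50%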;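 also: 0% = DMSO wells and 100% = digitonin-killed cells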); settings: HepG2 viability, 24-48 h, at 10 µM, stronger effect = higher value
[3] = target: L-lactate dehydrogenase (Plasmodium falciparum (isolate CDC / Honduras)) (UniProt Q27743); assay: PfLDH activity inhibition – cell lysate, 3D7 strain, counter-screen for P. falciparum growth inhibition project (AID 2304);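 also: 0% = vehicle and 100% = reference inhibitor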; settings: P. falciparum 3D7 crude extract, LDH APAD/NBT absorbance; at 2 µM; stronger effect = higher value
Chain of L-lactate dehydrogenase (Plasmodium falciparum (isolate CDC / Honduras)) (Q27743 whole entry, looked up): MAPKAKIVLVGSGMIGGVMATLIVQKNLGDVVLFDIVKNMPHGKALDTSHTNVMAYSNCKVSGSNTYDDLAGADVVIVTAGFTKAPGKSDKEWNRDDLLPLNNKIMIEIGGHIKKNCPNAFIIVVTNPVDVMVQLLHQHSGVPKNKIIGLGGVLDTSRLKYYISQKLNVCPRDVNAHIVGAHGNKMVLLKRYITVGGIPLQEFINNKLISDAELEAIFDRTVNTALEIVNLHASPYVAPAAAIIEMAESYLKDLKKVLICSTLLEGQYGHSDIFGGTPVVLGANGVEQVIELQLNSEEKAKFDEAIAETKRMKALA

[4] = inhibition of 3D7 malaria parasite growth – strain 3D7 (AID 2306);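 also: 0% = DMSO wells and 100% = chloroquine plus artemisinin control wells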; settings: P. falciparum 3D7 erythrocytic growth, LDH absorbance, 72 h; at 2 µM; stronger effect = higher value
[5] = target: Calcium-dependent protein kinase 1 (Plasmodium falciparum (isolate 3D7)) (UniProt P62344); assay: PfCDPK1 kinase inhibitors, biochemical, TCAMS library (AID 1159585; cut-off not given, nearly all actives have IC50 up to about 0.98 µM;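 also: inhibitors leave more ATP so luminescence rises with inhibition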); settings: recombinant PfCDPK1, Kinase-Glo ATP depletion luminescence
Chain of Calcium-dependent protein kinase 1 (Plasmodium falciparum (isolate 3D7)) (P62344 whole entry, looked up): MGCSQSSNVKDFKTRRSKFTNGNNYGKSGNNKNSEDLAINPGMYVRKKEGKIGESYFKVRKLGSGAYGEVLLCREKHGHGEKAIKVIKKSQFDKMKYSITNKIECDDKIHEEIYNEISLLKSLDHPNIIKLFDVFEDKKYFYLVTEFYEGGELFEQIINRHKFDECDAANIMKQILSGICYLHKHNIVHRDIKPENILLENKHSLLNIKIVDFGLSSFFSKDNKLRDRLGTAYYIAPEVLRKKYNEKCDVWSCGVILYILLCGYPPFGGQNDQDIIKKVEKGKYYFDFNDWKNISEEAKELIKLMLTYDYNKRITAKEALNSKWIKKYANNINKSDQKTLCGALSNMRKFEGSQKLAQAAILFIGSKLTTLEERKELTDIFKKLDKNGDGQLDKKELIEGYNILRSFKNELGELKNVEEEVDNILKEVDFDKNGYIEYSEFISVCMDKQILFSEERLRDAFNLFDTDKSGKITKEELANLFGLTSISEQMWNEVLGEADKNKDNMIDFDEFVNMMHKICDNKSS

[6] = target: Plasmodium falciparum protein kinase 6 (PK6, PF3D7_1337100) (UniProt Q8IDW1); assay: PfPK6 kinase inhibitors, biochemical, TCAMS library (AID 1159586); settings: recombinant PfPK6, Kinase-Glo ATP depletion luminescence
Chain of Plasmodium falciparum protein kinase 6 (PK6, PF3D7_1337100) (Q8IDW1 1-305): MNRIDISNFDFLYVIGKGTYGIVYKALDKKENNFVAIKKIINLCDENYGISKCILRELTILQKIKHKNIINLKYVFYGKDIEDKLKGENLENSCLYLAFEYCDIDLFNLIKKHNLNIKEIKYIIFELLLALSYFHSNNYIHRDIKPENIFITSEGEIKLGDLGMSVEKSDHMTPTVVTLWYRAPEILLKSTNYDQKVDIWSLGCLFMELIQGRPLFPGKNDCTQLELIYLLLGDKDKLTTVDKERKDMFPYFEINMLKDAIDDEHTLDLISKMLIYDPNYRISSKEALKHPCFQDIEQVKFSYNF

[7] = target: Protein kinase 7 (PK7), Plasmodium falciparum 3D7 (PF3D7_0213400) (UniProt Q7YTF7); assay: inhibition of Plasmodium PK7 catalytic activity – biochemical, TCAMS antimalarial set, Kinase-Glo luminescence (AID 1159587); settings: recombinant PfPK7, Kinase-Glo ATP depletion luminescence
Chain of Protein kinase 7 (PK7), Plasmodium falciparum 3D7 (PF3D7_0213400) (Q7YTF7 1-343): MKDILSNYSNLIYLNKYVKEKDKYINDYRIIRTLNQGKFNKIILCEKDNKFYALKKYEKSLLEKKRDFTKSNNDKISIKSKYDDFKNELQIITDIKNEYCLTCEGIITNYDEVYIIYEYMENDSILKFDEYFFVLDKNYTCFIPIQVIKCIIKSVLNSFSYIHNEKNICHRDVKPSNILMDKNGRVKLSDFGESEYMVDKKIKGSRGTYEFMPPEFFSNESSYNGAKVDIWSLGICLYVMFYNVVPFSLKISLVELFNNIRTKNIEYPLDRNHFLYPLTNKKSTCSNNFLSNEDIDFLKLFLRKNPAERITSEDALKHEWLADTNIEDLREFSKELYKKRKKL

[8] = target: Calcium-dependent protein kinase 4 (Plasmodium falciparum (isolate 3D7)) (UniProt Q8IBS5); assay: PfCDPK4 kinase inhibitors, biochemical, TCAMS library (AID 1159588; cut-off not given, nearly all actives have IC50 up to about 0.91 µM); settings: recombinant PfCDPK4, Kinase-Glo ATP depletion luminescence
Chain of Calcium-dependent protein kinase 4 (Plasmodium falciparum (isolate 3D7)) (Q8IBS5 whole entry, looked up): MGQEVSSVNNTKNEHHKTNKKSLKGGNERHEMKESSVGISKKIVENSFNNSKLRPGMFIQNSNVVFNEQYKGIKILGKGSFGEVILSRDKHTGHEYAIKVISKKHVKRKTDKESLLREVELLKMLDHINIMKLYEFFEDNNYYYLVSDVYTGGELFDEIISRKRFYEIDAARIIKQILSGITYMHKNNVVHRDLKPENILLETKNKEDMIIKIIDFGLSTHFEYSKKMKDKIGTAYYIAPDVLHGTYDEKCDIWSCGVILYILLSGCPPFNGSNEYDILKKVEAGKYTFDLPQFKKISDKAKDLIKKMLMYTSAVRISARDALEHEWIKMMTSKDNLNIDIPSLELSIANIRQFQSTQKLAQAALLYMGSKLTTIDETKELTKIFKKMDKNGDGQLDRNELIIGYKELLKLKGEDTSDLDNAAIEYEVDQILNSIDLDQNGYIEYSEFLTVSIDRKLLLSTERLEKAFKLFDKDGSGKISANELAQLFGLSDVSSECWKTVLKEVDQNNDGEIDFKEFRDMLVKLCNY

CC(Nc1ccc2c(c1)OCCO2)C(=O)Nc1cc(C(F)(F)F)ccc1N1CCOCC1 (stereo not given)
inactive: inhibition [2] -6% | inhibition [3] 1% | outcome [5] | outcome [6] | outcome [7] | outcome [8]
active: growth inhibition [1] 70% | growth inhibition [4] 98%

CCCCC1(c2ccc(F)cc2)NC(=O)N(CC(=O)c2cc(C)n(Cc3ccco3)c2C)C1=O (stereo not given)
inactive: growth inhibition [1] 28% | inhibition [2] 6% | inhibition [3] -3% | outcome [5] | outcome [6] | outcome [7] | outcome [8]
active: growth inhibition [4] 82%

COc1cc(C=NNc2cc(C)nc3ccccc23)cc(OC)c1OC
inactive: inhibition [2] 5% | inhibition [3] -1% | outcome [5] | outcome [6] | outcome [7] | outcome [8]
active: growth inhibition [1] 95% | growth inhibition [4] 102%

Cn1nc(-c2ccc(NC(=O)Nc3cc(C(F)(F)F)ccc3F)cc2)c2cnc(NCCCCN3CCCC3)nc21
active: growth inhibition [1] 74% | inhibition [2] 88% | growth inhibition [4] 98%
inactive: inhibition [3] -3% | outcome [5] | outcome [6] | outcome [7] | outcome [8]

CCNc1cc(C(=O)N[C@@H](Cc2ccccc2Cl)[C@H](O)CNC(C)CCCC(C)C)cc(N2CCCCS2(=O)=O)c1 (stereo not given in full)
active: growth inhibition [1] 62% | growth inhibition [4] 97%
inactive: inhibition [2] 12% | inhibition [3] 2% | outcome [5] | outcome [6] | outcome [7] | outcome [8]

CC1CCCN(c2ccc(NC(=O)c3cccs3)cc2[N+](=O)[O-])C1 (stereo not given)
active: growth inhibition [1] 96% | growth inhibition [4] 96%
inactive: inhibition [2] 14% | inhibition [3] -2% | outcome [5] | outcome [6] | outcome [7] | outcome [8]

O=C(NCC1CCC(CNCCc2ccccc2)CC1)Nc1ccc(Cl)c(Cl)c1 (stereo not given)
active: growth inhibition [4] 96%
inactive: growth inhibition [1] -3% | inhibition [2] 24% | inhibition [3] -1% | outcome [5] | outcome [6] | outcome [7] | outcome [8]

CCCC(C)Nc1nc(C)cc(NCCC(=O)Nc2ccccc2)n1 (stereo not given)
inactive: growth inhibition [1] 11% | inhibition [2] 12% | inhibition [3] -4% | outcome [5] | outcome [6] | outcome [7] | outcome [8]
active: growth inhibition [4] 96%

CN1CCC(C(=O)Nc2ccc(-c3ccc(-c4nc5ccc(C(F)(F)F)cc5[nH]4)s3)cc2)CC1
inactive: inhibition [3] 4% | outcome [5] | outcome [6] | outcome [7] | outcome [8]
active: growth inhibition [1] 95% | inhibition [2] 53% | growth inhibition [4] 101%

O=C(Nc1cccc([N+](=O)[O-])c1)Nc1ccc(Cl)c(C(F)(F)F)c1
inactive: inhibition [2] 15% | inhibition [3] 6% | outcome [5] | outcome [6] | outcome [7] | outcome [8]
active: growth inhibition [1] 87% | growth inhibition [4] 96%

COc1ccccc1Nc1nc(C)cc(NCc2ccc(-n3ccnc3)cc2)n1
active: growth inhibition [4] 90%
inactive: growth inhibition [1] 10% | inhibition [2] 5% | inhibition [3] -2% | outcome [5] | outcome [6] | outcome [7] | outcome [8]

O=C(Nc1cccc(-c2csc(-c3nc4ccccc4[nH]3)c2)c1)c1ccncc1
active: growth inhibition [1] 61% | inhibition [2] 64% | growth inhibition [4] 101%
inactive: inhibition [3] -1% | outcome [5] | outcome [6] | outcome [7] | outcome [8]

CCc1cn(C)c2c(N3CCCC3=O)cc(C(=O)N[C@@H](Cc3ccccc3)[C@H](O)CNC(C)(C)CCCC(C)C)cc12
active: growth inhibition [1] 98% | growth inhibition [4] 97%
inactive: inhibition [2] 15% | inhibition [3] -4% | outcome [5] | outcome [6] | outcome [7] | outcome [8]

CCCc1cc(OCCCOc2ccccc2)ccc1OCCCON1C(N)=NC(N)=NC1(C)C
inactive: inhibition [3] 6% | outcome [5] | outcome [6] | outcome [7] | outcome [8]
active: growth inhibition [1] 96% | inhibition [2] 68% | growth inhibition [4] 94%

COc1cccc(-c2ccc(C(=O)NC3CCN(Cc4ccc(N(C)C)cc4)CC3)s2)c1
active: growth inhibition [4] 81%
inactive: growth inhibition [1] 20% | inhibition [2] 8% | inhibition [3] -1% | outcome [5] | outcome [6] | outcome [7] | outcome [8]

N#Cc1ccc(C=NNc2nc3ccccc3[nH]2)cc1
inactive: inhibition [2] -4% | inhibition [3] 3% | outcome [5] | outcome [6] | outcome [7] | outcome [8]
active: growth inhibition [1] 71% | growth inhibition [4] 101%

COc1cccc(-c2c(C#N)c(N)nc3c2c(C)nn3-c2ccccc2)c1O
active: growth inhibition [1] 100% | growth inhibition [4] 100%
inactive: inhibition [2] 4% | inhibition [3] 7% | outcome [5] | outcome [6] | outcome [7] | outcome [8]

CN(c1ccccc1C(=O)Nc1ccccc1Oc1ccccc1)S(=O)(=O)c1ccccc1
inactive: inhibition [2] 2% | inhibition [3] -2% | outcome [5] | outcome [6] | outcome [7] | outcome [8]
active: growth inhibition [1] 80% | growth inhibition [4] 90%

Cc1nc(-c2cccc(NCc3ccccc3)c2)[nH]c1C
inactive: growth inhibition [1] 48% | inhibition [2] 16% | inhibition [3] 1% | outcome [5] | outcome [6] | outcome [7] | outcome [8]
active: growth inhibition [4] 101%

C=CCOc1ccc2ccccc2c1CNCCCCCCNCc1c(OCC=C)ccc2ccccc12
active: growth inhibition [1] 98% | inhibition [2] 99% | growth inhibition [4] 100%
inactive: inhibition [3] 3% | outcome [5] | outcome [6] | outcome [7] | outcome [8]

CCc1nnc2sc(-c3cccc(NC(=O)c4ccc(C)c([N+](=O)[O-])c4)c3)nn12
inactive: growth inhibition [1] 46% | inhibition [2] 10% | inhibition [3] 4% | outcome [5] | outcome [6] | outcome [7] | outcome [8]
active: growth inhibition [4] 82%

CCCCCC1c2[nH]c3ccccc3c2CCN1C(=O)OCc1ccccc1 (stereo not given)
active: growth inhibition [1] 68% | growth inhibition [4] 93%
inactive: inhibition [2] 3% | inhibition [3] -3% | outcome [5] | outcome [6] | outcome [7] | outcome [8]

Cc1cccc(CN2CCCN(Cc3ccc(C(=O)Nc4ccc(Cl)cc4)cc3)CC2)c1
active: inhibition [2] 54% | growth inhibition [4] 92%
inactive: growth inhibition [1] 17% | inhibition [3] 3% | outcome [5] | outcome [6] | outcome [7] | outcome [8]

CCCCCCCCN1CCCN(C(=O)c2cccc(NC(=O)Nc3ccc4ccccc4c3)c2)CC1
inactive: growth inhibition [1] 39% | inhibition [2] 39% | inhibition [3] 1% | outcome [5] | outcome [6] | outcome [7] | outcome [8]
active: growth inhibition [4] 97%

O=C(Nc1ccc(O)c(-c2nc3ccccc3[nH]2)c1)c1ccc([N+](=O)[O-])cc1
inactive: growth inhibition [1] 45% | inhibition [2] -2% | inhibition [3] -6% | outcome [5] | outcome [6] | outcome [7] | outcome [8]
active: growth inhibition [4] 97%

COc1ccc2ncc(F)c(CCN3CCC[C@H](CNCc4ccc5c(n4)NC(=O)CS5)C3)c2n1
inactive: growth inhibition [1] 34% | inhibition [2] 16% | inhibition [3] 3% | outcome [5] | outcome [6] | outcome [7] | outcome [8]
active: growth inhibition [4] 96%

COc1ccc(C2CC(c3cccs3)=NN2C(=O)COc2cccc3c2CCCC3O)cc1OC (stereo not given)
inactive: inhibition [2] 5% | inhibition [3] 3% | outcome [5] | outcome [6] | outcome [7] | outcome [8]
active: growth inhibition [1] 62% | growth inhibition [4] 93%

O=C(Nc1ccc(Br)c(Cl)c1)c1cc([N+](=O)[O-])cc2cn[nH]c12
active: growth inhibition [1] 63% | growth inhibition [4] 99%
inactive: inhibition [2] 49% | inhibition [3] -1% | outcome [5] | outcome [6] | outcome [7] | outcome [8]

NC(N)=NN=Cc1ccc2c(c1)Cc1ccccc1-2
inactive: inhibition [3] -2% | outcome [5] | outcome [6] | outcome [7] | outcome [8]
active: growth inhibition [1] 81% | inhibition [2] 72% | growth inhibition [4] 100%

CCN(CC)CCCN(CCCN(CC)CC)c1cc(C)nc(Nc2ccc3cc(Br)ccc3c2)n1
inactive: inhibition [2] 12% | inhibition [3] 3% | outcome [5] | outcome [6] | outcome [7] | outcome [8]
active: growth inhibition [1] 73% | growth inhibition [4] 100%

O=C(Nc1cccc(F)c1)N(Cc1ccc(-c2ccc(CN3CCNCC3)cc2)cc1)C1CCN(Cc2ccccc2)CC1
active: growth inhibition [1] 53% | growth inhibition [4] 101%
inactive: inhibition [2] 18% | inhibition [3] 0% | outcome [5] | outcome [6] | outcome [7] | outcome [8]

COc1ccc(-c2nc3c(N)nc(N)nc3nc2C(C)C)cc1
active: inhibition [2] 71% | growth inhibition [4] 96%
inactive: growth inhibition [1] -4% | inhibition [3] 6% | outcome [5] | outcome [6] | outcome [7] | outcome [8]

C=CCc1cc(Cc2cnc(N)nc2N)c2ccc(C)nc2c1OC
inactive: growth inhibition [1] -1% | inhibition [2] 11% | inhibition [3] -4% | outcome [5] | outcome [6] | outcome [7] | outcome [8]
active: growth inhibition [4] 96%

COc1ccc(-c2ccc(Nc3cccc(S(=O)(=O)CCN4CCC(CCN(C)C)CC4)c3)nc2)cn1
inactive: growth inhibition [1] 9% | inhibition [2] 44% | inhibition [3] 3% | outcome [5] | outcome [6] | outcome [7] | outcome [8]
active: growth inhibition [4] 100%

Cc1[nH]c(C)c(-c2ccc(-c3ccc(Cl)cc3)cc2)c(=O)c1Cl
active: growth inhibition [1] 96% | growth inhibition [4] 96%
inactive: inhibition [2] -9% | inhibition [3] -6% | outcome [5] | outcome [6] | outcome [7] | outcome [8]

O=C(Nc1ccc2c(c1)OCO2)NC1CCN(c2ccnc(NCc3ccc(F)cc3)n2)CC1
active: growth inhibition [4] 88%
inactive: growth inhibition [1] 15% | inhibition [2] 33% | inhibition [3] 3% | outcome [5] | outcome [6] | outcome [7] | outcome [8]

O=C(NCCCN1CCC(N2CCCCC2)CC1)c1ccc2nc(N3CCCCC3)sc2c1
inactive: growth inhibition [1] 20% | inhibition [2] 11% | inhibition [3] -1% | outcome [5] | outcome [6] | outcome [7] | outcome [8]
active: growth inhibition [4] 89%

CN1CCN(c2ccc3nc(-c4ccc(Cc5cc(Cl)ccc5OCc5ccccc5)o4)[nH]c3c2)CC1
inactive: inhibition [2] 27% | inhibition [3] 2% | outcome [5] | outcome [6] | outcome [7] | outcome [8]
active: growth inhibition [1] 79% | growth inhibition [4] 102%

C[C@@H]1CN(c2ccnc3ccc(Sc4ccc(Oc5ccccc5)cc4)cc23)C[C@H](C)N1
active: growth inhibition [1] 99% | growth inhibition [4] 100%
inactive: inhibition [2] 33% | inhibition [3] 7% | outcome [5] | outcome [6] | outcome [7] | outcome [8]

COc1cc(OC)c2c(c1Cl)O[C@]1(C2=O)C(=O)C(Cc2ccccc2)(Cc2ccccc2)C(=O)C[C@H]1C
inactive: growth inhibition [1] 45% | inhibition [2] -12% | inhibition [3] -3% | outcome [5] | outcome [6] | outcome [7] | outcome [8]
active: growth inhibition [4] 90%

— PubChem BioAssay
